# Data as given in PMC7862700, “An all-to-all approach to the identification of sequence-specific readers for epigenetic DNA modifications on cytosine”.
# How the values were obtained:
# Assay in all cases: DAPPL (digital affinity profiling via proximity ligation, sequencing); 10 mM Tris-HCl pH 7.5, 50 mM NaCl, 1 mM DTT, 4% glycerol, room temperature, 30 min; GST-TFs on glutathione beads, 16-mer random dsDNA library, 0.1% formaldehyde crosslink after washing; high values mean tight binding
# FLI1 = molecular target: T1, FLI1 (Homo sapiens, UniProt Q01543 1-452); settings: protein: recombinant; tags: N-terminal GST; dsDNA, one strand shown
# T1 sequence: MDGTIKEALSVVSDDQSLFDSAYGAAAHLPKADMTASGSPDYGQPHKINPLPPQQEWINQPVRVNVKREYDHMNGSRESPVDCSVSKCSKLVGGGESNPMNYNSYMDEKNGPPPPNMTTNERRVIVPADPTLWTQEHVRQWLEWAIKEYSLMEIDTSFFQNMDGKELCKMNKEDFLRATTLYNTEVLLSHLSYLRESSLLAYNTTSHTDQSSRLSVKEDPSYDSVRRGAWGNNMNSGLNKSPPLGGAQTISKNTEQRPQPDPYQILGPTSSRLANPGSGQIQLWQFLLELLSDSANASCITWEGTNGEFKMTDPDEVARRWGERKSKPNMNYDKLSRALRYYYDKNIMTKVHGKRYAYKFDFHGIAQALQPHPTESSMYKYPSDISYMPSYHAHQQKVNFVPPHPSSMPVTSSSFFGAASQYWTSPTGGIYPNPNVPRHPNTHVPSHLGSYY
# In short: (§1)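 Binding signal is defined as a hexamer's read frequency for one factor over its frequency for the tag-only sample. To obtain reads, GST-fused human transcription factors were expressed in yeast, captured on glutathione beads, barcoded with DNA and pooled with that sample. Pools met 200 nmole of a 16-mer random double-stranded DNA library in Tris/NaCl/DTT/glycerol buffer for 30 min at room temperature before washing, 0.1% formaldehyde crosslinking, proximity ligation (BsaI/T4 ligase, 1 h, 37 °C), PCR and Illumina NextSeq500 sequencing.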
# ELK1 = molecular target: T2, ELK1 (Homo sapiens, UniProt P19419 1-428); settings: protein: recombinant; tags: N-terminal GST; dsDNA, one strand shown
# T2 sequence: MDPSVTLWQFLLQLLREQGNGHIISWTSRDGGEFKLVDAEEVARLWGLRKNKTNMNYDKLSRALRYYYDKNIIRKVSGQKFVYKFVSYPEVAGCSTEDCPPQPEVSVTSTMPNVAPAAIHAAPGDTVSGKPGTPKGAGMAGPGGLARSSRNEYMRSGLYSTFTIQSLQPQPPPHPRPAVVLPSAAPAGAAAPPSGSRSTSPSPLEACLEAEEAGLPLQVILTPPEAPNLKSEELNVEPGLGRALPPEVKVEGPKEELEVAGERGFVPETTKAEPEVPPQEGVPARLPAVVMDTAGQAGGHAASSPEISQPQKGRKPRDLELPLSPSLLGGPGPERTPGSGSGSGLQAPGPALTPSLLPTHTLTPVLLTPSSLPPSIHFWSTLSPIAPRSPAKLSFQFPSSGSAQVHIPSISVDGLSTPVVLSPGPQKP
# In short: as §1
# GABPA = molecular target: T3, GABPA (Homo sapiens, UniProt Q06546 1-454); settings: protein: recombinant; tags: N-terminal GST; dsDNA, one strand shown
# T3 sequence: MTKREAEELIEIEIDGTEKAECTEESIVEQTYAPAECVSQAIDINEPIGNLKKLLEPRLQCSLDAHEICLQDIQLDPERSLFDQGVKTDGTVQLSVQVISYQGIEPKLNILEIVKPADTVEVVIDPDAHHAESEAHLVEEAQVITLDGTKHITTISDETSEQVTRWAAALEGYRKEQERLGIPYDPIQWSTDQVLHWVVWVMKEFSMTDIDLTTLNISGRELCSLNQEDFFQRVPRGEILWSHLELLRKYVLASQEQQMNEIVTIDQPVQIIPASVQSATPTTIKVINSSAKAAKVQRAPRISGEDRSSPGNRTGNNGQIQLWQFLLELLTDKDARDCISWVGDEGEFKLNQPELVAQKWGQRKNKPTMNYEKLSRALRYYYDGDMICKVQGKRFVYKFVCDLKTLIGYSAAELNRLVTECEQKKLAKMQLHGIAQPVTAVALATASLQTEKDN
# In short: as §1
# ELK4 = molecular target: T4, ELK4 (Homo sapiens, UniProt P28324-2 1-405); settings: protein: recombinant; tags: N-terminal GST; dsDNA, one strand shown
# T4 sequence: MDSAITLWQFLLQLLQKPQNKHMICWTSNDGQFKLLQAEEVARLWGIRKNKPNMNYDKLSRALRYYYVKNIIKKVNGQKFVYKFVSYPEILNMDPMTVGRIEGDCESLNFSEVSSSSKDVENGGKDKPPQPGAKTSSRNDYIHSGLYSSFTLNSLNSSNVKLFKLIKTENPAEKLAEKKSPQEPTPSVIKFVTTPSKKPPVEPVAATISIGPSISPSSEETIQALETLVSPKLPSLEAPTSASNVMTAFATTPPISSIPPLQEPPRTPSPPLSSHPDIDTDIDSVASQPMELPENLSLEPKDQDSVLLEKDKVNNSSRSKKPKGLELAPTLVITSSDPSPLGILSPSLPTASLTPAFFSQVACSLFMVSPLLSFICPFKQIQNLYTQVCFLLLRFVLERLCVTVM
# In short: as §1
# ERF = molecular target: T5, ERF (Homo sapiens, UniProt P50548 1-548); settings: protein: recombinant; tags: N-terminal GST; dsDNA, one strand shown
# T5 sequence: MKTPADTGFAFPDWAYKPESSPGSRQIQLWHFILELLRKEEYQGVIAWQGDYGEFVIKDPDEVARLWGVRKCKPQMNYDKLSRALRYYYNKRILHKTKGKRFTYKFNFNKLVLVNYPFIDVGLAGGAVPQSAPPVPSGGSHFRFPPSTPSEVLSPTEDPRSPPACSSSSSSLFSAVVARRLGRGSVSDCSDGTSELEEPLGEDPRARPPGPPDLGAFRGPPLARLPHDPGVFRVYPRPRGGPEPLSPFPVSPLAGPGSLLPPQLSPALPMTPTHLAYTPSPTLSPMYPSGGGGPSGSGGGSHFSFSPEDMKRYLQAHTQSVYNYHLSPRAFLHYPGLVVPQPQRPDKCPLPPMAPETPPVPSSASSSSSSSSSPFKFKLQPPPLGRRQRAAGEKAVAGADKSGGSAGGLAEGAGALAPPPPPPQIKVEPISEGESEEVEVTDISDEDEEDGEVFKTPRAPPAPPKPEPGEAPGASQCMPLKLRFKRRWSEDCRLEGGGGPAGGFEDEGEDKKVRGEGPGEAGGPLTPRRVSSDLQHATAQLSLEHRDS
# In short: as §1
# ETV3L = molecular target: T6, ETV3L (Homo sapiens, UniProt Q6ZN32 1-361); settings: protein: recombinant; tags: N-terminal GST; dsDNA, one strand shown
# T6 sequence: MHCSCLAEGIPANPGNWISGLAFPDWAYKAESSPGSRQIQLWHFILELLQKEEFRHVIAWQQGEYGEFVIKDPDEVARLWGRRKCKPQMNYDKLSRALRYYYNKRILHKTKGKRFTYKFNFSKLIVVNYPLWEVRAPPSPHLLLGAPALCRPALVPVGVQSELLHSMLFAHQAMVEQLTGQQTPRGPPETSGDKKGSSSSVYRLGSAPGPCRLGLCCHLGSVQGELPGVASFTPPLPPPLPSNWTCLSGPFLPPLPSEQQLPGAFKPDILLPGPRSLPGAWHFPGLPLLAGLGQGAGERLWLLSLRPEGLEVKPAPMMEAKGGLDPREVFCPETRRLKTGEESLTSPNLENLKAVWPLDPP
# In short: as §1
# ETV7 = molecular target: T7, ETV7 (Homo sapiens, UniProt Q9Y603 1-341); settings: protein: recombinant; tags: N-terminal GST; dsDNA, one strand shown
# T7 sequence: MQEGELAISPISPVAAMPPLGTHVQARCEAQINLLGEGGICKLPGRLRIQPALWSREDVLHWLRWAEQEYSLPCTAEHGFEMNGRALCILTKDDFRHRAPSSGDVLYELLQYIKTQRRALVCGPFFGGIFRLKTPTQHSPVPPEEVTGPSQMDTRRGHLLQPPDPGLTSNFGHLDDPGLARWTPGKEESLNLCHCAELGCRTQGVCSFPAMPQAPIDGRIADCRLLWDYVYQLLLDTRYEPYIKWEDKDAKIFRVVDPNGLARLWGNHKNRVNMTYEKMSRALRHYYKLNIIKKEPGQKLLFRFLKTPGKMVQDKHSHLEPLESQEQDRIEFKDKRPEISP
# In short: as §1
# EHF = molecular target: T8, EHF (Homo sapiens, UniProt Q9NZC4 1-300); settings: protein: recombinant; tags: N-terminal GST; dsDNA, one strand shown
# T8 sequence: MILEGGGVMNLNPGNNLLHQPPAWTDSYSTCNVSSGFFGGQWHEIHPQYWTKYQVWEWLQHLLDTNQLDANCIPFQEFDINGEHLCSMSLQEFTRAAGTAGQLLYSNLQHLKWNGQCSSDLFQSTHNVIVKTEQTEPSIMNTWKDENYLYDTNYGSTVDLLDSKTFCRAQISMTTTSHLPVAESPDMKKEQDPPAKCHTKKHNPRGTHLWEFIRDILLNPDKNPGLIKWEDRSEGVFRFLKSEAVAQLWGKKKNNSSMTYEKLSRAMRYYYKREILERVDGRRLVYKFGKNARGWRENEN
# In short: as §1
# HSF1 = HSF1 (Homo sapiens, UniProt Q00613 1-529); settings: protein: recombinant; tags: N-terminal GST; chain copies: 3; dsDNA, one strand shown
# Chain of HSF1 (Q00613 whole entry): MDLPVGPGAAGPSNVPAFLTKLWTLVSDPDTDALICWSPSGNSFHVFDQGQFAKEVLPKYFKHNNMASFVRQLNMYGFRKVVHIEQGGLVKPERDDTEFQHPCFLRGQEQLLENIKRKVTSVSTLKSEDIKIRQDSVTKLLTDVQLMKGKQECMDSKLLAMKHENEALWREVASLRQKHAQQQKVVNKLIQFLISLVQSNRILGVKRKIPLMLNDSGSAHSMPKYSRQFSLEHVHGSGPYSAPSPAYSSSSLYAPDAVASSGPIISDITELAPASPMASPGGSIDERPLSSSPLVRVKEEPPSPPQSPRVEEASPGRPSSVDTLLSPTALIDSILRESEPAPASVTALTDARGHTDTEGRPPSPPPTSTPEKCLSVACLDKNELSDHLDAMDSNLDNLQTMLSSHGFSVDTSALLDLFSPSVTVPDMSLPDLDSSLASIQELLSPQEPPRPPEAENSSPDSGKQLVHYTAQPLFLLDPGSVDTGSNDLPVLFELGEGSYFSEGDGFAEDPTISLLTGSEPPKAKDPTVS
# In short: as §1
# ERG = molecular target: T9, ERG (Homo sapiens, UniProt P11308 1-479); settings: protein: recombinant; tags: N-terminal GST; dsDNA, one strand shown
# T9 sequence: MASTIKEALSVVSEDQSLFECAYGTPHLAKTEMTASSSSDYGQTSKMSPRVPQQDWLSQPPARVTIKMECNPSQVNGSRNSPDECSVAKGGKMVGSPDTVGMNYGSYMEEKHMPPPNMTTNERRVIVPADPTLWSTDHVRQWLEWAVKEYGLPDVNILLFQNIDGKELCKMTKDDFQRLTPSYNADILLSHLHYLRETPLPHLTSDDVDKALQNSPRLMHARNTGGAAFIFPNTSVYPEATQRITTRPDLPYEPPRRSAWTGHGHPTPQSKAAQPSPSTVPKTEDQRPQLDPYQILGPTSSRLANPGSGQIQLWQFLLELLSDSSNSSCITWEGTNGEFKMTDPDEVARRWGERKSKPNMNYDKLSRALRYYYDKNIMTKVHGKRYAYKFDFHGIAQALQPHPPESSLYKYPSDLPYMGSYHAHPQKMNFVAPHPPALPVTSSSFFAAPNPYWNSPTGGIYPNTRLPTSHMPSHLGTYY
# In short: as §1
# SPIB = SPIB (Homo sapiens, UniProt Q01892 1-262); settings: protein: recombinant; tags: N-terminal GST; dsDNA, one strand shown
# Chain of SPIB (Q01892 whole entry): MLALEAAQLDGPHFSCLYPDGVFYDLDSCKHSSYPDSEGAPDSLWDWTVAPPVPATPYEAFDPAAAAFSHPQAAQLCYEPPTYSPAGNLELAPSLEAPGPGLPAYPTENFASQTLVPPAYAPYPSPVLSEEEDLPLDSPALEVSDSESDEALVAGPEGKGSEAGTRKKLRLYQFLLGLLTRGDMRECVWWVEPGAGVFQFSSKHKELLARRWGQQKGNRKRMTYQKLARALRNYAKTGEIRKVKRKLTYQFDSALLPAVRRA
# In short: as §1
# ELF3 = molecular target: T10, ELF3 (Homo sapiens, UniProt P78545 1-371); settings: protein: recombinant; tags: N-terminal GST; dsDNA, one strand shown
# T10 sequence: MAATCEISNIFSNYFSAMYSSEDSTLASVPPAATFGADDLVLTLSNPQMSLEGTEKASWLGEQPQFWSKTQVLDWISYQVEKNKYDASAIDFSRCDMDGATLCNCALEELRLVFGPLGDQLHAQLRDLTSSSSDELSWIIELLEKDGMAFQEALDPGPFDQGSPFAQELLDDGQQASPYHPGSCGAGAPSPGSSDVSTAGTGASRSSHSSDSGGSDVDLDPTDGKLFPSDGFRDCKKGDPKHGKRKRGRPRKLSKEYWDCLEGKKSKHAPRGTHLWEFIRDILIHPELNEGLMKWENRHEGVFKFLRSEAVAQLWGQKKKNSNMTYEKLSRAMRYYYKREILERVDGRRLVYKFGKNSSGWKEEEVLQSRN
# In short: as §1
# ETV1 = ETV1 (Homo sapiens, UniProt P50549 1-477); settings: protein: recombinant; tags: N-terminal GST; dsDNA, one strand shown
# Chain of ETV1 (P50549 whole entry): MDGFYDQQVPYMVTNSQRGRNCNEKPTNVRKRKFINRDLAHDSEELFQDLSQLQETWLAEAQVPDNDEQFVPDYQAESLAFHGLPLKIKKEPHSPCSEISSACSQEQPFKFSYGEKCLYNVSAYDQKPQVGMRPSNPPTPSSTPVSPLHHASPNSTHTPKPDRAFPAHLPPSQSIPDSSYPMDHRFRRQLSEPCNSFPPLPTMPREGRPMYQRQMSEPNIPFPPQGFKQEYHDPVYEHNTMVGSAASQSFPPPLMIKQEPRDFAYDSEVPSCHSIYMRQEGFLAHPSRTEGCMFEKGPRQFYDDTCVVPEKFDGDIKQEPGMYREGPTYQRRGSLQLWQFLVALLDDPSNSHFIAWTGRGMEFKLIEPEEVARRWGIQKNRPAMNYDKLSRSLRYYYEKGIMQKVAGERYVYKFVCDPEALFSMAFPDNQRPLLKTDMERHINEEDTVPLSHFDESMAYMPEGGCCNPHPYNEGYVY
# In short: as §1
sequence,measurement,setting,value
CATTGA,binding signal,FLI1,"1.06 fold enrichment (6-mer frequency, TF over GST control)"
same,binding signal,ELK1,"1.05 fold enrichment (6-mer frequency, TF over GST control)"
same,binding signal,GABPA,"1 fold enrichment (6-mer frequency, TF over GST control)"
same,binding signal,ELK4,"1.11 fold enrichment (6-mer frequency, TF over GST control)"
same,binding signal,ERF,"1 fold enrichment (6-mer frequency, TF over GST control)"
same,binding signal,ETV3L,"1.01 fold enrichment (6-mer frequency, TF over GST control)"
same,binding signal,ETV7,"1.01 fold enrichment (6-mer frequency, TF over GST control)"
CATTGG,binding signal,FLI1,"1.05 fold enrichment (6-mer frequency, TF over GST control)"
same,binding signal,GABPA,"1 fold enrichment (6-mer frequency, TF over GST control)"
same,binding signal,EHF,"1 fold enrichment (6-mer frequency, TF over GST control)"
same,binding signal,ERF,"1.05 fold enrichment (6-mer frequency, TF over GST control)"
CATAGA,binding signal,HSF1,"1.15 fold enrichment (6-mer frequency, TF over GST control)"
ACGTCA,binding signal,FLI1,"1.01 fold enrichment (6-mer frequency, TF over GST control)"
same,binding signal,ERG,"1.01 fold enrichment (6-mer frequency, TF over GST control)"
same,binding signal,EHF,"1.01 fold enrichment (6-mer frequency, TF over GST control)"
same,binding signal,SPIB,"1.09 fold enrichment (6-mer frequency, TF over GST control)"
same,binding signal,ELF3,"1.03 fold enrichment (6-mer frequency, TF over GST control)"
same,binding signal,ETV1,"1.05 fold enrichment (6-mer frequency, TF over GST control)"
GTGACT,binding signal,FLI1,"1.02 fold enrichment (6-mer frequency, TF over GST control)"
same,binding signal,ETV3L,"1.01 fold enrichment (6-mer frequency, TF over GST control)"
